AC50 data for 17 compounds are collected here from PubChem BioAssay AID1259339 (Broad Institute, 2017).

SMILES strings stand for the structures. Calls of active or inactive are those of the source.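 The calls were made as follows: active = fitted AC50 no higher than ten times the top tested dose (cut at about 90 µM in these data); inconclusive = flat curve with 30 to 70% signal loss, or bad fit; inactive = AC50 beyond ten times the top dose.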

The assay in a line: AlphaLISA signal interference compounds, dose response, artefact control, biochemical, TruHit kit (AID 1259339). The conditions noted are these: TruHit alphaLISA kit signal interference counterscreen; series mostly up to 80 µM. A general note: Bead proximity is the source of the signal in Alpha formats.
On to `CC1CCN(c2nc(-c3ccco3)c3c(c2C#N)CC(C)(C)OC3)CC1`, for which the AC50 is 33.5 µM (active).
With `Cc1ccc(C(=O)Nc2cnc(N3CCC(C(N)=O)(N4CCCCC4)CC3)c(C(=O)O)c2)cc1` the entry was “inactive”; with `O=C(COC(=O)c1cc(-c2cccs2)nc2ccccc12)NCc1ccco1`, 40.2 µM (active).
On to `COc1c(C(=O)O)csc1Br`, for which the concentration at half-maximal activity (AC50) is 0.373 µM (active).
With `O=C(O)CCc1ccc(-c2cccs2)n1NC(=O)c1ccco1` the figure was > 160 µM (inactive); with `NC(=O)C1(N2CCCCC2)CCN(c2ncc(NC(=O)c3ccccc3F)cc2C(=O)O)CC1`, “inactive”; with `COc1ccc(S(=O)(=O)N2CCOCC2)cc1NC(=O)c1cccc(-n2cccc2)c1`, 36.1 µM (active).
With `O=C(Nc1nccs1)c1cc(-c2ccco2)nc2ccccc12` the figure was 29 µM (active); with `O=[N+]([O-])c1cccc(-c2nnc3ccc4ccccc4n23)c1`, “inactive”; with `O=C(O)COc1ccc(-n2cccc2)cc1`, “inactive”.
Regarding `CCCN1CCCn2nc(CNC(=O)[C@@H](N)Cc3ccc(O)cc3)cc2C1`, the AC50 result was “inactive”.
Turning to `N#Cc1c(N)oc(-c2ccco2)c1-c1ccco1`, the AC50 is 29.9 µM (active).
The result for `NC(=O)C1(N2CCCCC2)CCN(c2ncc(NC(=O)c3cccs3)cc2C(=O)O)CC1` reads “inactive”; that for `C=CCNc1ncnc2c1CCN(C(=O)c1ccc(CSC)o1)CC2`, “inactive”; that for `CCOC(=O)C1CCN(C(=O)CN(Cc2ccccc2)S(C)(=O)=O)CC1`, “inactive”.
Take `O=C(Nc1ccc(OCC(=O)N2CCOCC2)cc1)c1cncc(Br)c1`: the AC50 entry was “inactive”.
Take `Cc1cnc(C)c(N2CCN(C(=O)[C@H]3CC[C@@H](N)C3)CC2)n1`: the AC50 result is “inactive”.

The term AC50 denotes the concentration at which the activity in the assay is half-maximal.
